A short description of assay [1]: qHTS assay to identify small molecule antagonists of the estrogen receptor alpha (ER-alpha) signaling pathway using the BG1 cell line in the presence of 0.1 nM 17-beta-estradiol - cell viability counter screen (AID 1259241). Further: nearly all actives have a fitted effect of over 40% in size. Put shortly: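 In this screen, hormone-deprived VM7Luc4E2 cells were seeded at 4,000 per well, dosed with compound and 0.1 nM estradiol final, and incubated 22 hr at 37C and 5% CO2; fluorogenic live-cell protease signal reported viability.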
(qHTS replaces the single test concentration by a dilution series.)

Assay [2] is described as follows: qHTS assay to identify small molecule antagonists of the androgen receptor (AR) signaling pathway using the MDA cell line in the presence of 0.5 nM R1881 - cell viability counter screen (AID 1259242). Further: nearly all actives have a fitted effect of over 45% in size. Put shortly:
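Cytotoxicity toward MDA-kb2 cells is measured by CellTiter-Fluor live-cell protease fluorescence after 16 hr compound exposure at 37C in the presence of 0.5 nM R1881 stimulator.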

The target of assay [3] is Estrogen receptor (Homo sapiens) (UniProt P03372). As to the kind of experiment: qHTS assay to identify small molecule antagonists of the estrogen receptor alpha (ER-alpha) signaling pathway using the BG1 cell line in the presence of 0.1 nM 17-beta-estradiol (AID 1259244). Further: nearly all actives have a fitted effect of over 50% in size. Put shortly: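 After 5 days in hormone-depleted medium (charcoal-stripped serum, no phenol red), VM7Luc4E2 cells were seeded, incubated 24 h, then co-treated with compound and 0.1 nM (final) estradiol for 22 h before luminescence detection.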
Chain of Estrogen receptor (Homo sapiens) (P03372 whole entry, looked up): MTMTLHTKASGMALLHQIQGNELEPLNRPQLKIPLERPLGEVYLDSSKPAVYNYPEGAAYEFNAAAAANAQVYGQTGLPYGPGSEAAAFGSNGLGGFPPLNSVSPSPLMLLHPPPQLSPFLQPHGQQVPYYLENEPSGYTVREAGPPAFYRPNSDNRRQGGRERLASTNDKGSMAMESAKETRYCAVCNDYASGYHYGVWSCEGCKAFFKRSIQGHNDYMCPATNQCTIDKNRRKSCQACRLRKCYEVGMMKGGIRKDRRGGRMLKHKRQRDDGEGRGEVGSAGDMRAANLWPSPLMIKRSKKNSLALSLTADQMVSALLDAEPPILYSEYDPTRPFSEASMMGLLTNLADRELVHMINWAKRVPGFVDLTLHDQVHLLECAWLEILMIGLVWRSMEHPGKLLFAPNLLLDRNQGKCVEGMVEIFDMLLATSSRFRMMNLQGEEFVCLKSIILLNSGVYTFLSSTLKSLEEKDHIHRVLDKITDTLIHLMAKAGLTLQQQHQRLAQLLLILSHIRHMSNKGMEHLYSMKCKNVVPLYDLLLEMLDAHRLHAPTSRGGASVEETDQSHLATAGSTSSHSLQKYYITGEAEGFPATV

Assay [4] can be described thus: qHTS assay to identify small molecule phospholipidosis (PLD) inducers (AID 1259344; active means well fitted curve in the direction sought with a large enough effect; an effect the other way counts as inactive or inconclusive). The method, boiled down:
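HepG2 cells, 900/well, treated with compound plus LipidTOX Red for 24 h at 37 C; amiodarone positive and DMSO negative controls. Fixed with paraformaldehyde/Hoechst, then high-content imaging scored LipidTOX pit count and integrated intensity per well and per cell.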

The nature of assay [5]: qHTS assay to identify small molecule HDAC inhibitors (AID 1259364). Further: top concentration of the series differs between compounds; nearly all actives have a fitted effect of over 45% in size. Put shortly: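 Homogeneous cell-based luminescent assay of endogenous class I/II HDAC activity; HCT-116 cells, 2 h compound exposure, 30 min HDAC-Glo development at RT.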
The nature of assay [6]: qHTS assay to identify small molecule HDAC inhibitors - cell viability counter screen (AID 1259365). Further: series mostly up to about 92 µM; nearly all actives have a fitted effect of over 50% in size. Put shortly:
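Measured quantity is CellTiter-Glo luminescence from wild-type HCT-116 cells after compound incubation of 2hr at 37C, 5% CO2; reagent developed 30min at room temperature.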

Assay [7] can be described thus: qHTS assay to identify small molecule agonists of the sonic hedgehog signaling (Shh) pathway - cell viability counter screen (AID 1259366). Further: nearly all actives have a fitted effect of over 50% in size. The method, boiled down: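 In quantitative high-throughput format, 3T3 Gli1-Luc cells were exposed to compounds for 24hr and multiplexed for viability using CellTiter-Fluor, incubated 1hr at 37C before the fluorescence read.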

The nature of assay [8]: qHTS assay to identify small molecule antagonists of the sonic hedgehog signaling (Shh) pathway - cell viability counter screen (AID 1259367). Further: nearly all actives have a fitted effect of over 55% in size. The method, boiled down: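 NIH/3T3-derived Gli1-Luc reporter cells, 2,000/well, plated 4 hr before compound addition, then stimulated with conditioned medium for 24 hr at 37C. Viability measured in the same wells by CellTiter-Fluor fluorescence, reagent added at 23 hr for 1 hr.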

A short description of assay [9]: qHTS assay to identify small molecule agonists of the sonic hedgehog signaling (Shh) pathway (AID 1259368; calls by dose curve;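 further: NIH/3T3-derived 3T3Gli1-Luc cells carrying a stable Gli1-driven firefly luciferase reporter; series mostly up to about 92 µM; nearly all actives have a fitted effect of over 15% in size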). Put shortly: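 Steps: seed 3T3 Gli1-Luc cells, incubate 4 hr at 37 C, pin-transfer compounds in DMSO alongside a positive control, incubate 24 hr, add luciferase detection reagent, wait 30 min at room temperature, read luminescence.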
Assay [10] can be described thus: qHTS assay to identify small molecule antagonists of the sonic hedgehog signaling (Shh) pathway (AID 1259369; calls by dose curve; further: nearly all actives have a fitted effect of over 45% in size; further: potency means the concentration at half of the fitted maximal effect). Put shortly: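 Inhibition of Shh signalling is measured as reduced Gli1-response-element firefly luciferase output in an NIH/3T3-derived stable reporter clone stimulated with conditioned medium for 24hr.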
Assay [11] can be described thus: qHTS assay to identify small molecule agonists of the androgen receptor (AR) signaling pathway in the presence of an antagonist - cell viability counter screen (AID 1259379).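 Further: MDA-kb2 human breast cancer cells carrying an MMTV luciferase reporter; series mostly up to about 92 µM; nearly all actives have a fitted effect of over 25% in size.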 The method, boiled down:
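Fluorescence from CellTiter-Fluor, added after 15 hr and read 1 hr later, gave cell viability. Cells were MDA-kb2 exposed to compounds (15 concentrations) in the presence of 3.0uM nilutamide at 37C, 0% CO2.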

Assay [12] can be described thus: qHTS assay to identify small molecule agonists of the estrogen receptor beta (ER-beta) signaling pathway - cell viability counter screen (AID 1259380). Further: nearly all actives have a fitted effect of over 30% in size. Put shortly: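 Same-well viability counter screen. Cells: ER-beta-UAS-bla HEK293T, plated 6 hr before compound, in 2% charcoal-stripped FBS. Compound exposure 16 hr, 37C; viability by CellTiter-Glo luminescence after 30 min at room temperature.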

The nature of assay [13]: qHTS assay to identify small molecule antagonists of the estrogen receptor beta (ER-beta) signaling pathway - cell viability counter screen (AID 1259382). Further: series mostly up to about 92 µM; nearly all actives have a fitted effect of over 55% in size. The method, boiled down: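 Following a 6 hr plating period, HEK293T cells carrying a UAS-driven beta-lactamase reporter under ER-beta control received compounds and 1nM E2 (final). After 16 hr at 37C and 2 hr substrate loading, CellTiter-Glo luminescence indicated viability.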

Assay [14] addresses Estrogen receptor (Homo sapiens) (UniProt P03372). Briefly: qHTS assay to identify small molecule agonists of the estrogen receptor alpha (ER-alpha) signaling pathway in the presence of an antagonist (AID 1259383; calls by dose curve; further: top concentration of the series differs between compounds; nearly all actives have a fitted effect of over 15% in size). The method, boiled down:
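Cells are hormone-deprived for 5 days (charcoal-stripped FBS, no phenol red), plated for 24hr, spiked with 10.0nM ICI-182,780, then dosed at 15 concentrations. After 22hr at 37C, ONE-Glo luminescence reports ERE-luciferase activity.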

Assay [15] can be described thus: qHTS assay to identify small molecule agonists or antagonists of the thyroid stimulating hormone receptor (TSHR) signaling pathway - wild type cell line counter screen (AID 1259384; calls by dose curve). The method, boiled down: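 Wild-type Hek293 cells, 800/well, 18 h at 37C, then compound with Ro20-1724 for 30 min RT. cAMP by HTRF (cAMP-d2/anti-cAMP cryptate), 1 h RT, fluorescence read. 15 concentrations, triplicates.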

The target of assay [16] is Thyrotropin receptor (Homo sapiens) (UniProt P16473). As to the kind of experiment: qHTS assay to identify small molecule antagonists of the thyroid stimulating hormone receptor (TSHR) signaling pathway (AID 1259385; calls by dose curve; further: nearly all actives have a fitted effect of over 20% in size). The method, boiled down: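 TSHR-HEK293 cells (800/well) plated 18 h, then compounds with Ro20-1724 and TSH at 1.5 ng/mL final, 30 min at room temperature. cAMP quantified by HTRF (cAMP-d2/anti-cAMP-cryptate, 1 h); 15 concentrations in triplicate.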
Chain of Thyrotropin receptor (Homo sapiens) (P16473 whole entry, looked up): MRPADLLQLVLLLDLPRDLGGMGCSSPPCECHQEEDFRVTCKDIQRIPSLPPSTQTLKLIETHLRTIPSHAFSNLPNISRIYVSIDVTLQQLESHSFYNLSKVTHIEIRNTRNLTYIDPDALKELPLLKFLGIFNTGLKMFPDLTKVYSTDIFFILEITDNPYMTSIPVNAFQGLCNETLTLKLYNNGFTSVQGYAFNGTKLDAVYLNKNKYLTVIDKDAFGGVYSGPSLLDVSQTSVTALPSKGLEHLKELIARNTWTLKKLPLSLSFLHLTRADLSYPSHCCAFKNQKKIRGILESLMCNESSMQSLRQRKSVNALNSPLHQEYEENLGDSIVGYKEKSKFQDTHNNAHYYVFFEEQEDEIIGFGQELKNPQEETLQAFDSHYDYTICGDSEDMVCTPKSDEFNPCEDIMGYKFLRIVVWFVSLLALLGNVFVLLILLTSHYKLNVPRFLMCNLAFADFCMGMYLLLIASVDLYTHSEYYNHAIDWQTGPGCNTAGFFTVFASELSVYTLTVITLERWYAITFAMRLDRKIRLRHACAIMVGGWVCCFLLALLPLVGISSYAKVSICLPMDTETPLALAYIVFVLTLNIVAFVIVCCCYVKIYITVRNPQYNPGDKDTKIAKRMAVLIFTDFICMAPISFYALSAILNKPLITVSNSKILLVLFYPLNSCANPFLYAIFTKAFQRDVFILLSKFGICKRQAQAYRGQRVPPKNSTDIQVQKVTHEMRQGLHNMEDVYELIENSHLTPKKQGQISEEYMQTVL

Assay [17] addresses Estrogen receptor beta (Homo sapiens) (UniProt Q92731). Briefly: qHTS assay to identify small molecule agonists of the estrogen receptor beta (ER-beta) signaling pathway (AID 1259377; active means well fitted activation curve with a large enough effect in the signal ratio in the repeat runs, not every such curve was filed as active; the % refers to the signal ratio). Put shortly: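 Reporter cells (HEK293T, ER-beta-UAS-bla) receive compounds or DMSO after a 6 hr pre-incubation. They then incubate 16 hr at 37C/5% CO2, and fluorescence from LiveBLAzer B/G substrate is measured after 2 hours at room temperature.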

Assay [18] has the same target. As to the kind of experiment: qHTS assay to identify small molecule antagonists of the estrogen receptor beta (ER-beta) signaling pathway (AID 1259378; active means well fitted inhibition curve with a large enough effect in the signal ratio in the repeat runs, not every such curve was filed as active; the % refers to the signal ratio). The method, boiled down: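 ER-beta-UAS-bla HEK293T cells in 2% charcoal-stripped FBS medium treated with compound plus 1nM final 17-beta-estradiol for 16 hr at 37C. Beta-lactamase reporter read by FRET substrate fluorescence after 2 hours at room temperature.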

In assay [19] the target is Androgen receptor (Homo sapiens) (UniProt P10275). Briefly: qHTS assay to identify small molecule antagonists of the androgen receptor (AR) signaling pathway using the MDA cell line in the presence of 0.5 nM R1881 (AID 1259243). Further: nearly all actives have a fitted effect of over 50% in size. Put shortly:
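Steps: seed MDA-kb2 cells, incubate 5 hr at 37C; pin-transfer compounds in DMSO; add R1881 to 0.5 nM final; incubate 16 hr; add ONE-Glo, wait 30 min at room temperature; read luminescence.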

The target is the same in assay [20]. As to the kind of experiment: qHTS assay to identify small molecule agonists of the androgen receptor (AR) signaling pathway in the presence of an antagonist (AID 1259381; calls by dose curve; further: nearly all actives have a fitted effect of over 15% in size). Put shortly:
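Cells are MDA-kb2 (human breast carcinoma, MMTV-luc, AR/GR responsive). Nilutamide is present at 3.0uM final throughout; compounds are added at 15 concentrations and incubated 16hr at 37C before ONE-Glo luminescence detection.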

“And” between values parts separate entries of the source, which are not always exact repeats. Equal entries are not always repeated. Records with an inconclusive call do not appear. Some structures have more than one record in an assay (separate samples or runs), and their calls can disagree. The source made the active and inactive calls. Unless noted, the call rests on the fitted dose curve; in most records, active means well fitted curve in the direction sought with a large enough effect in the repeat runs; inconclusive means weak or mixed curves; inactive means no such curve, though single readings can be large; an effect the other way counts as inactive or inconclusive.

Chain of Androgen receptor (Homo sapiens) (P10275 whole entry, looked up): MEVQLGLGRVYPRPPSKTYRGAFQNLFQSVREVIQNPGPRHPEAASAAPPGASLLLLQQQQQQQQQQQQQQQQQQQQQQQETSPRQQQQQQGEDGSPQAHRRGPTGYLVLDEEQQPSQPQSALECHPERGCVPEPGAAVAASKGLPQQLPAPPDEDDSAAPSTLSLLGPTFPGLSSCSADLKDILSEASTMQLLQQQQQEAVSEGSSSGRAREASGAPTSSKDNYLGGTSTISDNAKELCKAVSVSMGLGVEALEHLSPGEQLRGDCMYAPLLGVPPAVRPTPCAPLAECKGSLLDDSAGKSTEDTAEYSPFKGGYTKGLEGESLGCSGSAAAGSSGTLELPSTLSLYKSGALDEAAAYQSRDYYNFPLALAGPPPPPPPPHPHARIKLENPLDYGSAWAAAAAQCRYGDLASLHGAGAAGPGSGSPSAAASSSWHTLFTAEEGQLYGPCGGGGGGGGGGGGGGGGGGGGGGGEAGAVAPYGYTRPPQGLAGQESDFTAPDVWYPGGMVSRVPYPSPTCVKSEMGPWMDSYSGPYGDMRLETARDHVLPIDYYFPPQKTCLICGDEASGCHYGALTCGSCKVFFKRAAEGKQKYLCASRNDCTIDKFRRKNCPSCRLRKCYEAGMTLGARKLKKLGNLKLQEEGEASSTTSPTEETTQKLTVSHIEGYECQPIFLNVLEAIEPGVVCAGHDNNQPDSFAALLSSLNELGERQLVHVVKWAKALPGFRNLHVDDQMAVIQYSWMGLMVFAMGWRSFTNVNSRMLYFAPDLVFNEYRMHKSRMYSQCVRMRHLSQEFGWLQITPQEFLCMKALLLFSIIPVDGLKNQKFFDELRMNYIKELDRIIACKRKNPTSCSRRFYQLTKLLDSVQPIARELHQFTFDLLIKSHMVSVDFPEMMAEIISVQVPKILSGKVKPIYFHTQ
Chain of Estrogen receptor beta (Homo sapiens) (Q92731 whole entry, looked up): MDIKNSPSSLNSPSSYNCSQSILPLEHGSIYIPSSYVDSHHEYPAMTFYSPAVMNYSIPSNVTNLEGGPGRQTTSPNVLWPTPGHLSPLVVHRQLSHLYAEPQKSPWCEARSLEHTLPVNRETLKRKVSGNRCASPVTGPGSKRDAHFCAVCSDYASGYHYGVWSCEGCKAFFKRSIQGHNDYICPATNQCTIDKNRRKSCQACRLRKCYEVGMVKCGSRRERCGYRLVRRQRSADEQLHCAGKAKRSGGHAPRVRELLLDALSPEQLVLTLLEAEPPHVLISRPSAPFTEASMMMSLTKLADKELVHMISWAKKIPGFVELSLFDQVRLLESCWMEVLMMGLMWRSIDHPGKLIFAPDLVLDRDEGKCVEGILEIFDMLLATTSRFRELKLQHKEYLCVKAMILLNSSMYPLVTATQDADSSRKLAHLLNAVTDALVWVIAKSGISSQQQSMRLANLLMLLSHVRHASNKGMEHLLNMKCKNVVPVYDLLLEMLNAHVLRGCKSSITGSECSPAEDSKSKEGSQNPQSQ

Turning to `Cc1cc(=O)[nH]c(=S)[nH]1`, the Potency result in [1], in assay [2], in assay [3], in [5], in assay [7] and in assay [8] was “inactive” in each case. Also, the Potency entry in assay [10], in assay [11], in assay [12], in assay [13] and in [14] was “inactive” in each case. For the same compound, the compound was called inactive in assay [4], in [6], in assay [9], in assay [15] and in [16].

With `Nc1ccn([C@H]2CC[C@@H](CO)O2)c(=O)n1`, the Potency entry in [1], in [2], in assay [3], in assay [5], in assay [7] and in assay [10] was “inactive” each time. The Potency result in [18], in assay [11], in [12], in assay [13] and in assay [14] was “inactive” in each case. In addition, the compound was classed as inactive in assay [4], in assay [6], in assay [9], in [17], in [15] and in assay [16].

`Cc1noc(NS(=O)(=O)c2ccc(N)cc2)c1C`: the Potency entry in assay [1], in assay [2], in assay [3], in assay [5], in [7] and in [8] was “inactive” throughout. The Potency entry in [10], in [18], in [11], in assay [12], in assay [13] and in assay [14] was “inactive” each time. In addition, the outcome in assay [4], in assay [6], in assay [9], in assay [17], in assay [15] and in assay [16] was inactive.

Regarding `CC(C)[C@@H]1CC[C@@H](C)C[C@H]1O`, the Potency entry in assay [1], in [2], in assay [19], in assay [5], in assay [7] and in [18] was “inactive” in each case. For the same compound, the Potency entry in assay [11], in [12], in [20] and in [13] was “inactive” each time. For the same compound, the call in assay [4], in assay [6], in assay [9], in [17], in assay [15] and in [16] was inactive. Also, the Potency result in assay [10] was “inactive and 31.6 µM (active)”.

Consider `CC(C)(Oc1ccc(C2CC2(Cl)Cl)cc1)C(=O)O` (stereo unspecified), for which the Potency result in assay [1], in assay [2], in [19], in assay [3], in [5] and in assay [7] was “inactive” in each case. The Potency entry in [10], in assay [18], in assay [11], in assay [12], in assay [20] and in assay [13] was “inactive” throughout. Further, the Potency result in assay [14] was “inactive”. For the same compound, the compound was called inactive in assay [4], in assay [6], in assay [9], in assay [17], in [15] and in assay [16].

Regarding `CCC1(c2ccccc2)C(=O)NCNC1=O`, the Potency result in assay [1], in assay [2], in [5], in [7], in [10] and in assay [18] was “inactive” in each case. Further, the Potency entry in assay [11], in [12] and in assay [13] was “inactive” in each case. Also, the compound was classed as inactive in assay [4], in [6], in [9], in [17], in [15] and in [16].

As for `Nc1ccc(S(=O)(=O)c2ccc(N)cc2)cc1`, the Potency entry in assay [1], in assay [2], in assay [3], in assay [5], in assay [7] and in [10] was “inactive” throughout. For the same compound, the Potency entry in [11], in [12], in assay [13] and in assay [14] was “inactive” in each case. Moreover, the compound was classed as inactive in assay [4], in assay [6], in [9], in assay [15] and in [16].

`O=S(=O)(O)NC1CCCCC1`: the Potency entry in [1], in [2], in [5], in [7], in [8] and in assay [10] was “inactive” each time. Also, the Potency result in assay [11], in assay [12] and in assay [13] was “inactive” throughout. For the same compound, the compound was called inactive in assay [4], in assay [6], in assay [9], in assay [15] and in assay [16].

These data come from PubChem BioAssay (Tox21).
